# Data reported in PubChem BioAssay (Tox21).
# Where “and” joins values, the source holds several entries; their conditions need not be identical. Equal entries are not always repeated. Inconclusive results are not listed. Entries that show only a call come without a potency. Some structures have more than one record in an assay (separate samples or runs), and their calls can disagree. Calls of active or inactive are those of the source. Unless noted, calls follow the shape of the dose curve; as a rule, active = well fitted curve in the direction sought with a large enough effect in the repeat runs; inconclusive = weak or mixed curves; inactive = no such curve, though single readings can be large; an effect the other way counts as inactive or inconclusive.
# How the values were obtained:
# [1] = qHTS assay to identify small molecule agonists of the androgen receptor (AR) signaling pathway in the presence of an antagonist - cell viability counter screen (AID 1259379); also: nearly all actives have a fitted effect of over 25% in size; also: potency is read from the fitted curve at half-maximal effect
# How it was run: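 Each compound was tested at 15 concentrations on MDA-kb2 cells in the presence of 3.0uM nilutamide. Viability was measured by CellTiter-Fluor fluorescence after a 16 hr incubation at 37C in a CO2-free atmosphere.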
# [2] = qHTS assay to identify small molecule antagonists of the estrogen receptor beta (ER-beta) signaling pathway - cell viability counter screen (AID 1259382); also: nearly all actives have a fitted effect of over 55% in size; also: potency is read from the fitted curve at half-maximal effect
# How it was run: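 CellTiter-Glo ATP luminescence measured after the LiveBLAzer read in the same wells; ER-beta-UAS-bla HEK293T cells, 16 hr compound treatment with 1nM 17-beta-estradiol agonist at 37C, 5% CO2.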
# [3] = target: Estrogen receptor (Homo sapiens) (UniProt P03372); assay: qHTS assay to identify small molecule agonists of the estrogen receptor alpha (ER-alpha) signaling pathway in the presence of an antagonist (AID 1259383; calls by dose curve; also: top concentration of the series differs between compounds; nearly all actives have a fitted effect of over 15% in size)
# How it was run: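 Luminescent ERE-luciferase reporter, VM7Luc4E2 cells (endogenous ER-alpha); 10.0nM ICI-182,780 final; 15-point compound titration; 22hr at 37C; ONE-Glo, 30min RT.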
# [4] = qHTS assay to identify small molecule agonists of the estrogen receptor alpha (ER-alpha) signaling pathway in the presence of an antagonist - cell viability counter screen (AID 1259386);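 also: cells exposed to compounds for 22 h at 37 °C before the viability read; nearly all actives have a fitted effect of over 30% in size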; also: potency is read from the fitted curve at half-maximal effect
# How it was run: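 Using estrogen-depleted VM7Luc4E2 cells, the 15-concentration compound series was applied together with 10.0nM ICI-182,780 and incubated 22hr at 37C/5% CO2. Cell viability was then scored by CellTiter-Fluor.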
# [5] = target: Progesterone receptor (Homo sapiens) (UniProt P06401); assay: qHTS assay to identify small molecule agonists of the progesterone receptor (PR) signaling pathway (AID 1346784; calls by dose curve; also: nearly all actives have a fitted effect of over 30% in size)
# How it was run: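 PR-UAS-bla HEK 293T cells (beta-lactamase reporter under UAS) in 2% charcoal-stripped FBS, dosed with 23 nL compound after 6 hr, incubated 16hr at 37C. LiveBLAzer B/G FRET substrate added, fluorescence read after 2 hours.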
# [6] = qHTS assay to identify small molecule antagonists of the progesterone receptor (PR) signaling pathway - cell viability counter screen (AID 1346798); also: nearly all actives have a fitted effect of over 50% in size; also: potency is read from the fitted curve at half-maximal effect
# How it was run: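 PR-UAS-bla HEK293T cells, 3,000/well in 2% charcoal-stripped FBS medium, dosed with compounds plus R5020 agonist and incubated 16 h at 37C. Viability then measured in the same wells by CellTiter-Glo luminescence after 30 min at RT.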
# [7] = qHTS assay to identify small molecule agonists of the progesterone receptor (PR) signaling pathway - cell viability counter screen (AID 1346799; calls by dose curve; also: nearly all actives have a fitted effect of over 45% in size; also: potency is read from the fitted curve at half-maximal effect)
# How it was run: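 Counter screen in the PR-UAS-bla HEK293T wells (2% charcoal-stripped FBS, 16 h compound exposure at 37 C) after the bla read. CellTiter-Glo added, 30 min at room temperature, luminescence read as cell viability.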
# [8] = qHTS assay to identify small molecule antagonists of the TGF-beta/Smad signaling pathway - cell viability counter screen (AID 1346824); also: nearly all actives have a fitted effect of over 50% in size; also: potency is read from the fitted curve at half-maximal effect
# How it was run: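 SBE-bla HEK 293T cells were plated overnight at 37 C, then given compounds in DMSO plus TGF-beta1 (added as 0.25 ng/mL solution) for 5 hr. After the bla read, CellTiter-Glo was added to the same wells and luminescence read after 30 min at room temperature.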
# [9] = qHTS assay to identify small molecule agonists of the TGF-beta/Smad signaling pathway - cell viability counter screen (AID 1346829); also: nearly all actives have a fitted effect of over 45% in size; also: potency is read from the fitted curve at half-maximal effect
# How it was run: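 CellTiter-Glo luminescence readout; SBE-bla HEK 293T cells, overnight plating, compound 5 hr at 37 C/5% CO2, then bla substrate 2 hr RT, then CellTiter-Glo 30 min RT.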
# [10] = target: Thyrotropin-releasing hormone receptor (Homo sapiens) (UniProt P34981); assay: qHTS assay to identify small molecule antagonists of the thyrotropin-releasing hormone receptor (TRHR) signaling pathway (AID 1346877; active = well fitted inhibition curve with a large enough effect in the repeat runs, not every such curve was filed as active; also: potency is read from the fitted curve at half-maximal effect)
# How it was run: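 Calcium signal in dye-loaded TRHR/HEK293 cells; compounds added 5 min before TRH (1 nM final); fluorescence monitored 3 min at 1 s steps.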
# [11] = target: Thyrotropin-releasing hormone receptor (Homo sapiens) (UniProt P34981); assay: qHTS assay to identify small molecule agonists of the thyrotropin-releasing hormone receptor (TRHR) signaling pathway (AID 1346891; calls by dose curve; also: potency is read from the fitted curve at half-maximal effect; as to activation: series mostly up to about 58 µM)
# How it was run: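 HEK293 cells expressing TRHR plated 18 h at 37 C/5% CO2, calcium dye-loaded 2 h at 37 C, then compound added (agonist mode); kinetic calcium fluorescence read 3 min at 1 s intervals; 15 concentrations in triplicate.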
# [12] = target: Androgen receptor (Homo sapiens) (UniProt P10275); assay: qHTS assay to identify small molecule agonists of the androgen receptor (AR) signaling pathway in the presence of an antagonist (AID 1259381; calls by dose curve; also: nearly all actives have a fitted effect of over 15% in size)
# How it was run: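 Plated MDA-kb2 cells (3,000/well) were pre-incubated 5hr, given nilutamide (3.0uM final) or buffer, then dosed with compounds in DMSO at 15 concentrations. Luciferase activity was quantified by luminescence after 16hr at 37C.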
# [13] = qHTS assay to identify small molecule agonists of the TGF-beta/Smad signaling pathway (AID 1346859; active = well fitted activation curve with a large enough effect in the signal ratio in the repeat runs, not every such curve was filed as active; the % refers to the signal ratio; also: series mostly up to about 77 µM)
# How it was run: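 SBE-bla HEK293T cells plated overnight, then compound exposure for 5 h at 37 C. Beta-lactamase reporter read with LiveBLAzer B/G FRET substrate after 2 h at room temperature, fluorescence at 405 nm excitation, 460/530 nm emission.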
# [14] = qHTS assay to identify small molecule agonists or antagonists of the thyroid stimulating hormone receptor (TSHR) signaling pathway - wild type cell line counter screen (AID 1259384; calls by dose curve)
# How it was run: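 Wild-type HEK293 cells were plated 18 h at 37 C/5% CO2, pin-dosed with compound plus Ro20-1724 medium, held 30 min at room temperature, then given cAMP-d2 and anti-cAMP-cryptate; fluorescence was read after 1 h. Fifteen concentrations, triplicate.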
# [15] = target: Thyrotropin receptor (Homo sapiens) (UniProt P16473); assay: qHTS assay to identify small molecule antagonists of the thyroid stimulating hormone receptor (TSHR) signaling pathway (AID 1259385; calls by dose curve; also: nearly all actives have a fitted effect of over 20% in size; also: potency is read from the fitted curve at half-maximal effect)
# How it was run: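 TSHR-HEK293 cells were plated and held 18 h at 37C/5% CO2, then given compound plus Ro20-1724 and stimulated with TSH at 1.5 ng/mL final. After 30 min at room temperature, cAMP was detected with cAMP-d2/anti-cAMP-cryptate (1 h) by fluorescence.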
# [16] = Human pregnane X receptor (PXR) small molecule agonists, qHTS cell viability counter screen (AID 1346977); also: nearly all actives have a fitted effect of over 50% in size; also: potency is read from the fitted curve at half-maximal effect
# How it was run: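 PXR-Luc HepG2 cells (2,000/well, 5% charcoal-stripped FBS) preincubated 5 hr, then exposed to compounds 24 hr at 37 C. Viability read in the same wells by CellTiter-Fluor fluorescence, reagent added at 23 hr, 1 hr incubation.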
# [17] = qHTS assay to identify small molecule agonists of the estrogen receptor beta (ER-beta) signaling pathway - cell viability counter screen (AID 1259380); also: nearly all actives have a fitted effect of over 30% in size; also: potency is read from the fitted curve at half-maximal effect
# How it was run: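 Compounds dissolved in DMSO were pin-transferred onto ER-beta-UAS-bla HEK293T cells that had settled 6 hr, and exposure ran 16 hr at 37C. Following the reporter read, CellTiter-Glo luminescence after 30 min at room temperature indicated cytotoxicity.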
# [18] = target: Progesterone receptor (Homo sapiens) (UniProt P06401); assay: qHTS assay to identify small molecule antagonists of the progesterone receptor (PR) signaling pathway (AID 1346795; active = well fitted inhibition curve with a large enough effect in the signal ratio in the repeat runs, not every such curve was filed as active; the % refers to the signal ratio; also: potency is read from the fitted curve at half-maximal effect)
# How it was run: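 PR-UAS-bla HEK293T cells with beta-lactamase reporter under UAS control, in 2% charcoal-stripped FBS, treated with compounds plus 1 nM promegestone (R5020, final) for 16 hr at 37C. Read-out: FRET beta-lactamase substrate fluorescence after 2 hr at room temperature.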
# Estrogen receptor (Homo sapiens), sequence (P03372 whole entry, looked up): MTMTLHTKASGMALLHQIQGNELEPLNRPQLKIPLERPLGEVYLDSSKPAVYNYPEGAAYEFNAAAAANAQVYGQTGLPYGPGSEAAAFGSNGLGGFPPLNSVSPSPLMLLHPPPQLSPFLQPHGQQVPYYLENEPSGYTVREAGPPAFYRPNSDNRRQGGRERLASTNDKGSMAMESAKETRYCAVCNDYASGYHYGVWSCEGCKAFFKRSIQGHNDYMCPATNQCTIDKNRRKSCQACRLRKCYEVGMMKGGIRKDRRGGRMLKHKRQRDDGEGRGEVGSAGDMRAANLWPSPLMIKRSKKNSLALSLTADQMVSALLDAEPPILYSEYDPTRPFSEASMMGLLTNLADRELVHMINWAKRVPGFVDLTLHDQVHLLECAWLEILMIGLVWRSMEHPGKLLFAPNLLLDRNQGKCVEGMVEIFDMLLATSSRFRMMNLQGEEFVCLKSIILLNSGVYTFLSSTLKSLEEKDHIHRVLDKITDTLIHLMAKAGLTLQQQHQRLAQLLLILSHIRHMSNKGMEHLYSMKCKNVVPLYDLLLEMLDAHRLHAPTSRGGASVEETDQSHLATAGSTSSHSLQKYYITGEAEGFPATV
# Thyrotropin receptor (Homo sapiens), sequence (P16473 whole entry, looked up): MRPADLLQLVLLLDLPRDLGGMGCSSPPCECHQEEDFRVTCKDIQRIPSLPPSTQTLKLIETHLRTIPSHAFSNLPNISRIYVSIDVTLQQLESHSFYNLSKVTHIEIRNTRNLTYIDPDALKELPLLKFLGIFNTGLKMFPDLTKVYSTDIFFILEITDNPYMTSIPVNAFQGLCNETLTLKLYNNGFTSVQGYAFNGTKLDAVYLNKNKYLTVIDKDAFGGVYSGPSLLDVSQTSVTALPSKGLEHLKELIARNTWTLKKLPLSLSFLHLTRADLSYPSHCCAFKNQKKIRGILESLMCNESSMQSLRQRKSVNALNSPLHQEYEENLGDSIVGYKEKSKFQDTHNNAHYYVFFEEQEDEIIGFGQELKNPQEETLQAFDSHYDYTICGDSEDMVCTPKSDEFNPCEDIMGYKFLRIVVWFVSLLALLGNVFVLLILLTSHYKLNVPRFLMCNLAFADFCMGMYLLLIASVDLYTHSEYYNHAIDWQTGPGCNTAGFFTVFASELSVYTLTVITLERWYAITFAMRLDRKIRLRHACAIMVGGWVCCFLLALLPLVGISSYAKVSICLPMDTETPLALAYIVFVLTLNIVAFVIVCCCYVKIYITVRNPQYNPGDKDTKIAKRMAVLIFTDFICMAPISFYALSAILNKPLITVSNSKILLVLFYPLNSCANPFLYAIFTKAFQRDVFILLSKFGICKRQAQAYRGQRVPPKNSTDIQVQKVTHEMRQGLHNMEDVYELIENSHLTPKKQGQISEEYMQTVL
# Androgen receptor (Homo sapiens), sequence (P10275 whole entry, looked up): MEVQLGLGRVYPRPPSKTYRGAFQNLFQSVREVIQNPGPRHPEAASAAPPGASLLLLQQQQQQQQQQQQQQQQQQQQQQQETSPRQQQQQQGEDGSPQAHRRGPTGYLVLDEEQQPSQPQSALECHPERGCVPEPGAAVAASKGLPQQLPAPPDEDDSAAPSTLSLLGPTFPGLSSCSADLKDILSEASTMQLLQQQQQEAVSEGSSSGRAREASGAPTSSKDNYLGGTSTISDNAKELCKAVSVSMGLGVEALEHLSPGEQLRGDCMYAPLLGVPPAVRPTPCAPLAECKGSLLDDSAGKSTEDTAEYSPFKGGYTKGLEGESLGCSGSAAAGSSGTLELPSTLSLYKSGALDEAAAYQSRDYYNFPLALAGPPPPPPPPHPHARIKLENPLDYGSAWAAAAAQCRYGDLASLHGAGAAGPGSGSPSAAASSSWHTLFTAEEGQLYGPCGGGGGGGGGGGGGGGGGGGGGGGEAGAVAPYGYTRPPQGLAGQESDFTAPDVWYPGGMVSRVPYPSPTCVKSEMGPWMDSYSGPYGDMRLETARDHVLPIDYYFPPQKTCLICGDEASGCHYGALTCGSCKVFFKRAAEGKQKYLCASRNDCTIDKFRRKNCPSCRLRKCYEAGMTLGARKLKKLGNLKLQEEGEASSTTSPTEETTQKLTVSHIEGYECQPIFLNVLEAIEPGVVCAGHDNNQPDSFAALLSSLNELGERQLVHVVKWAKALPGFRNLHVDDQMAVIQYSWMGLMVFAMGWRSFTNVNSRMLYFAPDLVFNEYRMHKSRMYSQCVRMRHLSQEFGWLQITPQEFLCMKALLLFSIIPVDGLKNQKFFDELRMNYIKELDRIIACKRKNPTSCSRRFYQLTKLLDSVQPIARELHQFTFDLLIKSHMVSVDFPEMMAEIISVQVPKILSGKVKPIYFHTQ
# Thyrotropin-releasing hormone receptor (Homo sapiens), sequence (P34981 whole entry, looked up): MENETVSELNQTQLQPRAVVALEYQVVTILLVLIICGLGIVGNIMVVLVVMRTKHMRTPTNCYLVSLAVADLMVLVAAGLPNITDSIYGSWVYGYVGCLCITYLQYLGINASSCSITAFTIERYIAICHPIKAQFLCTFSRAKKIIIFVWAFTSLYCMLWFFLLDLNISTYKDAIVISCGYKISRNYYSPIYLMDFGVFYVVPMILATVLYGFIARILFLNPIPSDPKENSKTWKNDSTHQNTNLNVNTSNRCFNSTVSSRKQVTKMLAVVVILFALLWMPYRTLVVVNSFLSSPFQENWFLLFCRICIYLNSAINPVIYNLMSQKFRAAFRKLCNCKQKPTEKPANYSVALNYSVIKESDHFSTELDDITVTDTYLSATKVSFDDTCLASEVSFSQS
# Progesterone receptor (Homo sapiens), sequence (P06401 whole entry, looked up): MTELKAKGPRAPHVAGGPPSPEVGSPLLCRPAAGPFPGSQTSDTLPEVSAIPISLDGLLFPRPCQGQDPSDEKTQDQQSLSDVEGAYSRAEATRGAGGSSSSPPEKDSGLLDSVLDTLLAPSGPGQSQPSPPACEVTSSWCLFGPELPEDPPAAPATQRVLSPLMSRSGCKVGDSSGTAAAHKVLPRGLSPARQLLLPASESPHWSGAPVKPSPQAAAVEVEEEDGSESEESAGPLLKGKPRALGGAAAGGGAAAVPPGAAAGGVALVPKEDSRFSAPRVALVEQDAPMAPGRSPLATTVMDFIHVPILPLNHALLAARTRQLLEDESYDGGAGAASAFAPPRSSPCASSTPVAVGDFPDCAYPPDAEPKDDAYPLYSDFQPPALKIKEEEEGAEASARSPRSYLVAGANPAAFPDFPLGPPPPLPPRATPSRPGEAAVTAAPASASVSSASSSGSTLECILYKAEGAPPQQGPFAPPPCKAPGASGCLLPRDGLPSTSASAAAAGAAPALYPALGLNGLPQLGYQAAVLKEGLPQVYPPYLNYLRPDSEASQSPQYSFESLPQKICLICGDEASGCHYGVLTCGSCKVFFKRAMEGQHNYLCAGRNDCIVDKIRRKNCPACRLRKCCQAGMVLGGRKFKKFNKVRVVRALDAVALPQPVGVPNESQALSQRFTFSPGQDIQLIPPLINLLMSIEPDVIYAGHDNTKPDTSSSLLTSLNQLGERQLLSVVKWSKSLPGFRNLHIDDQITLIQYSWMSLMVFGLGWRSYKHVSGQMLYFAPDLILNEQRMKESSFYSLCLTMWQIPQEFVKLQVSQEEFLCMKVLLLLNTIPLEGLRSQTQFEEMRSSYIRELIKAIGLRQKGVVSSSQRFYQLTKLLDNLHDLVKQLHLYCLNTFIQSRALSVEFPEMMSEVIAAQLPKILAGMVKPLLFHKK
SMILES,Potency [1],Potency [2],Potency [3],Potency [4],Potency [5],Potency [6],Potency [7],Potency [8],Potency [9],Potency [10],Potency [11],Potency [12],outcome [13],outcome [14],Potency [15],Potency [16],Potency [17],Potency [18],activation [13]
O=[N+]([O-])c1ccc2ccc3cccc4ccc1c2c34,48.5 µM (active),inactive,inactive,38.5 µM (active),inactive,inactive,inactive,inactive,inactive,inactive,inactive,–,–,–,–,–,–,–,–
O=c1oc2ccccc2c(O)c1Cc1c(O)c2ccccc2oc1=O,inactive,–,–,inactive,inactive,–,–,inactive,inactive,–,–,inactive,inactive,–,–,–,–,–,–
CCOCCOC(C)=O,inactive,inactive,inactive,–,–,–,–,–,inactive,inactive,inactive,–,inactive,inactive,inactive,inactive,–,–,–
Cn1cc(C2=C(c3cn(C4CCN(Cc5ccccn5)CC4)c4ccccc34)C(=O)NC2=O)c2ccccc21,11.9 µM (active),inactive,–,inactive,inactive,–,–,inactive,inactive,–,–,–,–,inactive,–,–,inactive,–,–
CN(C)S(=O)(=O)N(SC(F)(Cl)Cl)c1ccccc1,30.6 µM (active),54.5 µM (active),–,inactive,–,61.1 µM (active),–,–,–,12 µM (active),inactive,–,inactive,inactive,–,24.3 µM (active),38.6 µM (active),48.6 µM (active),–
CCOP(=O)(NC(C)C)Oc1ccc(SC)c(C)c1 (stereo not drawn),inactive,inactive,–,inactive,inactive,–,–,inactive,inactive,inactive,inactive,inactive,inactive,inactive,–,inactive,–,–,–
ClC(Cl)=C(c1ccc(Cl)cc1)c1ccc(Cl)cc1,inactive,inactive,inactive,inactive,inactive,–,61.1 µM (active),inactive,inactive,inactive,inactive,–,inactive,inactive,28 µM (active),inactive,–,6.26 µM (active),–
CN(C)C(=S)[S-].CN(C)C(=S)[S-].[Cu+2],3.33 µM (active),7.45 µM (active),–,13.2 µM (active),–,1.18 µM (active),1.49 µM (active),4.23 µM (active),9.46 µM (active),–,–,–,–,–,–,5.92 µM (active),5.92 µM (active),–,-6.22% [at 15.8 µM] (inactive)
N#Cc1c(-c2ccc(Cl)cc2)[nH]c(C(F)(F)F)c1Br,0.969 µM (active),38.6 µM (active),inactive,–,–,4.33 µM (active),6.86 µM (active),–,inactive,inactive,inactive,inactive,–,inactive,inactive,0.77 µM (active),–,–,–
CC(=[OH+])/C=C(/C)[O-].CC(=[OH+])/C=C(\C)[O-].CC(=[OH+])/C=C(\C)[O-].[Al],inactive,inactive,inactive,inactive,inactive,inactive,inactive,inactive,inactive,–,–,–,inactive,–,–,inactive,inactive,–,–
CC(C)CC(C)(c1ccc(O)cc1)c1ccc(O)cc1,inactive,54.6 µM (active) and 68.6 µM (active),–,inactive,–,–,–,inactive,inactive,–,inactive,–,inactive,inactive,inactive,50.1 µM (active),68.7 µM (active) and 61.1 µM (active),6.11 µM (active),–
C=CCC1=C(C)C(OC(=O)C2C(C=C(C)C)C2(C)C)CC1=O (stereo not drawn),61.1 µM (active),inactive,inactive,–,–,–,–,–,inactive,inactive,–,–,inactive,inactive,–,–,–,–,–
Oc1ccccc1Br,inactive,inactive,inactive,inactive,inactive,–,inactive,inactive,inactive,–,–,–,inactive,–,–,inactive,inactive,inactive,–
CCCCCCCCCCCCCCCC[n+]1ccccc1,25.5 µM (active) [middle of 4 runs],29.8 µM (active) [middle of 4 runs],inactive,71.7 µM (active) and 61.1 µM (active) and 60.3 µM (active),inactive,50.8 µM (active) and 61.1 µM (active) and 60.3 µM (active),50.8 µM (active) and 54.5 µM (active),43.6 µM (active) [middle of 4 runs],54.2 µM (active) [middle of 4 runs],–,36.3 µM (active) and inactive,–,–,–,–,30.6 µM (active) [middle of 4 runs],–,–,–
C[C@]12CC[C@H](O)C[C@H]1CC[C@@H]1[C@@H]2C[C@@H](O)[C@]2(C)[C@@H](C3=CC(=O)OC3)CC[C@]12O,inactive,0.77 µM (active),–,inactive,inactive,1.72 µM (active),1.54 µM (active),–,–,inactive,inactive,–,–,inactive,–,–,1.09 µM (active),–,–
CC(C)(C)c1ccc(CSc2cnn(C(C)(C)C)c(=O)c2Cl)cc1,0.0433 µM (active),inactive,inactive,2.43 µM (active),inactive,inactive,–,inactive,inactive,inactive,inactive,–,inactive,inactive,–,0.122 µM (active),–,–,–
